Results taken from ChEMBL document CHEMBL4513216, “Probing the Open Global Health Chemical Diversity Library for Multistage-Active Starting Points for Next-Generation Antimalarials” (ACS Infect Dis, 2020).
In all, about 69,000 compounds went through this assay and about 8,600 (12%) showed an effect of 50% or more. This excerpt belongs to a sample that is enriched for strong results.

Test system: Plasmodium berghei
Assay: Screen against P. berghei liver stage (PbLuc), transformed with Luciferase, at 10uM
Type: functional, HepG2
Details: tested at 10 uM

| SMILES | INHIBITION [%] |
| --- | --- |
| CCC(=O)c1ccc(OCC(=O)N(C)C(C)c2ccon2)cc1 (centres undefined) | 20.6 |
| CNC(=O)CCc1cc(C)nc(C2CCN(CC(=O)N(C)C)CC2)c1 | 23.3 |
| CC(C)C(CNC(=O)NCc1cc[nH]n1)N1CCOCC1 (centres undefined) | -1.6 |
| Cc1nn(C)c(C)c1-c1cnc(CC2CCNC2)cn1 (centres undefined) | -22.3 |
| CC1CCN(CC(O)CN2CCn3c(nnc3C3CC3)C2)CC1 (centres undefined) | 12.3 |
| CCC(NC(=O)NCc1cccc(N(C)C)n1)c1ccccc1OC (centres undefined) | 6.83 |
| Cc1nc(C(=O)N2CCN(S(C)(=O)=O)[C@@H]3CS(=O)(=O)C[C@@H]32)cs1 | 39.8 |
| O=C(NCCC(=O)N1CCCCCC1)c1c(O)cc(F)cc1F | 29.5 |
| CCCNc1ncc(CN2CCOC(Cc3cccc(F)c3)C2)cn1 (centres undefined) | -45 |
| Cn1nc2c(cc1=O)CN(Cc1nc(-c3ccsc3)no1)CC2 | -7.31 |
| Cn1ncc2c(N3CCN(C(=O)c4ccsc4)CC3)ncnc21 | 21.6 |
| O=C(Nc1cc(-c2ccccc2)on1)N1CCN(CCO)CC1 | 43.9 |
| CC(C)(C)c1ncc(CNCC2CCCn3ccnc32)s1 (centres undefined) | -7.66 |
| Cc1noc(C)c1CN1C(=O)[C@@H]2CC[C@H]1CN(Cc1cccc(O)c1)C2 | -77.6 |
| COC[C@@]12CCC[C@@H]1CN(C(=O)COC1CCCC1)C2 | 32.5 |
| Cc1nnc(C(C)Nc2cccc(COCC(F)(F)C(F)F)c2)o1 (centres undefined) | 57.4 |
| CCc1cnc(N2CC[C@H]3[C@@H]2CCC(=O)N3c2cccnc2)nc1 | -24.1 |
| COC(=O)NCC(=O)NC1(C)CCc2ccccc2C1 (centres undefined) | 7.3 |
| Cn1c(=O)oc2ccc(Nc3ncc(C#N)cc3Cl)cc21 | 42.1 |
| CCn1nnc2c1C(COCC(=O)N(C)C)CN(Cc1ccoc1)C2 (centres undefined) | 53.4 |
| Cc1ccccc1C1CCN(CCn2cc(-c3nccs3)nn2)C1 (centres undefined) | 4.15 |
| Cc1cc(NC(=O)CN(CC2CCOC2)C2CC2)no1 (centres undefined) | 21.5 |
| CCc1noc(C(C)N2CCC(O)CC2)n1 (centres undefined) | 37.9 |
| C[C@H]1C[C@H]2CN(C(=O)c3ccncn3)CC[C@@H]2O1 | 35.8 |
| c1cnc(N2CCO[C@H]3CN(CC4CCOC4)C[C@H]32)cn1 (some centres undefined) | 44.8 |
| COc1cc(N2CCC3(CCCN3Cc3cnn(C)c3)CC2)ncn1 | 13.7 |

| SMILES | INHIBITION [%] |
| --- | --- |
| Cc1cc(C(F)(F)F)nc(C2CCCN2S(C)(=O)=O)n1 (centres undefined) | 20.2 |
| CN(C)C(=O)N1CC[C@H]2[C@H]1CCN2c1nncs1 | 2.4 |
| Cc1cc(C)n(-c2cncc(N3CCN(C(=O)CN(C)C)CC3)n2)n1 | 52.6 |
| Cc1ccc(C(O)CN(C)Cc2cnn(C)c2)cc1C (centres undefined) | 28.7 |
| CNC(=O)c1cc2c(nc1NCC(C)C)CCN(CC1CC1)CC2 | 86.7 |
| CCOCC(=O)N1CCC2(CC1)COCCN2CCN(C)C | -3.33 |
| O=S(=O)(Nc1cnc(N2CCCC2)nc1)c1ccc(OC(F)(F)F)cc1 | 40.1 |
| CC(=O)Nc1nc2c(s1)C1(CCN(C)CC1)Nc1ccccc1S2 | 10 |
| Cc1nc(C)c(C)c(N2C[C@@H](CN3CCCN(C)CC3)[C@@H](CO)C2)n1 | 15.5 |
| NC(=O)NCC(=O)N1CCC2(CC1)c1ccccc1CC2O (centres undefined) | 28.3 |
| CC(=O)N1CCN(Cc2cccs2)CC2(CC(=O)N(C)C2)C1 (centres undefined) | -2.35 |
| Cc1ccc(-n2ccnc2-c2cn(C3CCNCC3)nn2)c(Cl)c1 | 45.8 |
| c1cc(CN2CCc3c(nnn3CC3CC3)C2COCC2CC2)co1 (centres undefined) | 27.4 |
| O=C(C[S+]([O-])Cc1cccc(Cl)c1)NC1CCCC1 (centres undefined) | 15.2 |
| O=C1COc2ccc(C(=O)NS(=O)(=O)c3ccccc3F)cc2N1 | 14.1 |
| CS(=O)(=O)CCC(=O)Nc1cnn(-c2ccccc2Cl)c1 | 43.7 |
| O=C1CC2(CCCC2)CC(=O)N1CCn1cnnc1 | -28.9 |
| CCn1ncc2c1C(COC)CN(S(=O)(=O)N(C)C)C2 (centres undefined) | 10 |
| COC(=O)c1cc(C)nc(N2CCN(Cc3ccn(C(C)C)c3)CC2)n1 | 24.2 |
| Cc1nn(CC(=O)NCCc2ccncc2)c(=O)n1Cc1ccccc1 | -45 |
| N#Cc1cc(NC(=O)c2cc[nH]n2)ccc1N1CCC(O)CC1 | 9.65 |
| CNC(=O)c1nc(COc2ccc3c(c2)OCO3)no1 | 53.7 |
| Cc1nn(C)c(N(C)C)c1CNCC(O)COc1ccc(F)cc1 (centres undefined) | 0 |
| Cn1ccc(C(=O)NCc2cccc(CN3CCCC3)c2)cc1=O | 48.8 |
| COC(CNC(=O)C1CC1)c1ccc(C)s1 (centres undefined) | 20.4 |
| CNC(=O)c1cccc(NC(=O)CN2CCCN(S(C)(=O)=O)CC2)c1 | -7.27 |

| SMILES | INHIBITION [%] |
| --- | --- |
| CS(=O)(=O)N[C@@H]1CN(C(=O)c2cc3ccccc3s2)C[C@H]1O | -19.7 |
| CC(Cn1cccn1)NC(=O)N(C)Cc1cnn(C)c1 (centres undefined) | 22.6 |
| COCc1ncc(CN2C[C@@H](C(=O)O)[C@H](C(C)C)C2)cn1 | 24.2 |
| c1csc(CN2C[C@H]3CCC[C@@]3(COCC3CCOCC3)C2)n1 | 49.7 |
| CCCn1cc(-c2cc(-c3cc(CC)n[nH]3)c(C#N)c(N)n2)c(C)n1 | 64.5 |
| CCOCCC1(CNC(=O)c2ccncc2)CCC1 | -37.7 |
| CN1CC2(CCN(C(=O)c3ccc4nonc4c3)CC2)CC1=O | -6.01 |
| CN1CCN(C(=O)c2ccc(=O)n(C)c2)Cc2ccccc21 | 40.3 |
| Cn1ccnc1CN1CCC2(CC1)CCN(Cc1ccoc1)C2 | -37.4 |
| Cn1ccnc1CN1CCCC1c1noc(C2CC2)n1 (centres undefined) | 7.64 |
| CCc1ccccc1OC1CN(C(=O)c2ccnc(OC)c2)C1 | 61.1 |
| COc1ccc(CN(C)CC(O)COCc2ccccc2Cl)c(OC)c1 (centres undefined) | 48.2 |
| CN(C)C1CCN(C(=O)c2n[nH]c3c2CCN(CC2CCC2)C3)CC1 | -39 |
| N#Cc1ccccc1N1CCCN(CC(=O)Nc2ccc(Cl)cn2)CC1 | 37.7 |
| Cc1cc(N2CCCC2c2nc(C)cc(CCC(=O)O)n2)ncn1 (centres undefined) | 9.93 |
| CC(=O)N1CCN(Cc2ccc(OCc3nccn3C)cc2)CC1 | 1.78 |
| CN(C)C(=O)[C@@H]1CCO[C@@H]2CCN(Cc3ccc4c(c3)OCO4)C[C@@H]21 | 10.8 |
| CC(CO)NC(=O)c1ccc2[nH]/c(=N\S(C)(=O)=O)sc2c1 (centres undefined) | 4.93 |
| O=C(CCN1C(=O)CCC1=O)Nc1ccc(OCC(F)(F)F)nc1 | 39.4 |
| O=C(CC1CC1)N1CCC2(CC(=O)N(c3cccc(F)c3)C2)C1 (centres undefined) | -40.5 |
| CCn1nc(C)c(C(=O)NCc2csc(C3CC3)n2)c1C | 76.3 |
| CC(CCc1ccccc1F)C(=O)NS(=O)(=O)N(C)C(C)C (centres undefined) | 80.9 |
| CCCc1cc(=O)[nH]c(-n2nc(C3CC3)cc2N)n1 | 94 |
| CN(Cc1nc2ccccc2o1)C1CCCN(c2cccnn2)C1 (centres undefined) | 28.8 |
| Cc1cnn(CC2CCCN2C(=O)c2csc(-c3nnc[nH]3)n2)c1 (centres undefined) | -73.2 |
| Cn1cnc(-c2nc(C(=O)NCC3CCCO3)c3ccccn23)c1 (centres undefined) | 4.08 |

| SMILES | INHIBITION [%] |
| --- | --- |
| Cc1ccc([C@@H]2CN(S(=O)(=O)N(C)C)C[C@H]2N(C)C)cc1 | -11.1 |
| COC(=O)c1ccc(NS(=O)(=O)c2cnc(NC(C)=O)s2)cc1 | 1.86 |
| CC(=O)NCCC1CCCCN1S(=O)(=O)c1cccc(F)c1 (centres undefined) | -40.5 |
| Cc1cccc(CN2CCc3ncnc(C)c3CC2)n1 | 6.8 |
| CC(C)S(=O)(=O)CC(=O)N(Cc1ccsc1)c1ccccc1 | 54.4 |
| CCn1nccc1CN(C)C(=O)Cn1cc2c(n1)c(C)nn2CC | 35 |
| CCn1nc(C)c(CCN2CC3(CCOC3)CCC2=O)c1C (centres undefined) | 56.6 |
| c1csc(COC[C@H]2CCC[C@]23CN(Cc2ccoc2)CCO3)n1 | 63.7 |
| CN(Cc1ccncc1)C1CC2(CCN(Cc3ccccn3)CC2)C1 | 28.7 |
| Cn1nccc1-c1nc2c(cc1C(=O)O)CCN(CC1CC1)CC2 | -10.3 |
| CC(C)(C(=O)NCC(=O)N1CCCC1)c1ccccc1F | -36.4 |
| CCc1nnc2n1CCN(C(=O)c1cnc(C3CC3)s1)C2 | 13.9 |
| CSc1cc2c(cc1NC(=O)NCC(C)(C)C(N)=O)OCCO2 | 48.5 |
| CN(C)CCNC(=O)Cc1cccc(I)c1 | 1.75 |
| CN(C)S(=O)(=O)N(Cc1cscn1)c1ccccc1 | 62.4 |
| CN1CCN(Cc2cscn2)CC(C(=O)N(C)C)C1 (centres undefined) | 43.8 |
| Cc1cc(C)c(CNC(=O)NCC2COc3ccccc3C2)c(=O)[nH]1 (centres undefined) | 17.5 |
| COc1ccc(NC(=O)N(C)Cc2ccsc2)cn1 | 17.4 |
| COc1ccc(C2CC(=O)Nc3c2cnn3C2CCCC2)cc1 (centres undefined) | -9.67 |
| CCN1CCN(C(=O)Cc2ccc(S(=O)(=O)C(F)F)cc2)CC1 | 55.9 |
| COc1cc(N2CCO[C@H]3[C@@H](Oc4cccnc4)CC[C@@H]32)ncn1 | 23.5 |
| CC(Cn1cncn1)NC(=O)c1cn(Cc2ccccc2F)nn1 (centres undefined) | 68.8 |
| CSCC(C)(O)CNS(=O)(=O)Cc1ccc(F)cc1 (centres undefined) | 33.7 |
| O=S(=O)(CCNCCn1cccn1)c1ccccc1 | 19.8 |
| CC(C)OCCCNC(=O)c1c(-n2cnnn2)sc2c1CCCC2 | 20.1 |
| Cc1cccc(NC(=O)C2CCCN2C(=O)c2ccco2)c1C (centres undefined) | 72.5 |
